# Several values for one entry are separate records, joined by “and”; a condition that tells them apart may be missing. Identical values can stand only once. Results filed as inconclusive are left out. Entries that show only a call come without a potency. Some structures have more than one record in an assay (separate samples or runs), and their calls can disagree. Activity calls are given as the source filed them. The call rests on the fitted dose curve.
# Molecular target: Thyrotropin receptor (Homo sapiens) (UniProt P16473)
# Sequence (P16473 whole entry, looked up): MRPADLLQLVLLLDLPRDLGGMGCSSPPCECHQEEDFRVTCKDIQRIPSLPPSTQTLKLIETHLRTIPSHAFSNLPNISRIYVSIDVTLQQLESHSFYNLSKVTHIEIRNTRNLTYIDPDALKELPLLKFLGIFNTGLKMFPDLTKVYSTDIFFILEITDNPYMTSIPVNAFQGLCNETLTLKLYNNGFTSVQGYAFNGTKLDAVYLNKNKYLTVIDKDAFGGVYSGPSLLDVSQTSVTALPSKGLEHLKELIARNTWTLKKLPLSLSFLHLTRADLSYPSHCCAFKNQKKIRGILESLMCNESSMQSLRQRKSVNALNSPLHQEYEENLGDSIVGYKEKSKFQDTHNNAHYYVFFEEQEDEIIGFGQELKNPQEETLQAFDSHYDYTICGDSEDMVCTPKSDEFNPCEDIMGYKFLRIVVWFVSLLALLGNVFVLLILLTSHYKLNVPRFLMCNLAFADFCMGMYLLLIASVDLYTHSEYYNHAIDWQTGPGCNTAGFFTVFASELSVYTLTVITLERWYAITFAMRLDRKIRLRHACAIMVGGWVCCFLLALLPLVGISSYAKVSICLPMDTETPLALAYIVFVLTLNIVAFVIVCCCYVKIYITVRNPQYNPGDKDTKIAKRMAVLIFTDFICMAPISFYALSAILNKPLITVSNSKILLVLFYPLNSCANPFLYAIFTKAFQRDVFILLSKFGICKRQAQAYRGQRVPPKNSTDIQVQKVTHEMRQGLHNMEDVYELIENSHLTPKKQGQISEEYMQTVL
# Assay: qHTS assay to identify small molecule antagonists of the thyroid stimulating hormone receptor (TSHR) signaling pathway (AID 1259385); further: nearly all actives have a fitted effect of over 20% in size
# Settings: TSHR-HEK293 cAMP HTRF, TSH-stimulated antagonist mode; series mostly up to 92.4 µM; activity change, negative = inhibition: at the top concentration
# From the text: U.S. Tox21 Program National Center for Advancing Translational Sciences [NCATS] NIH Chemical Genomics Center [NCGC] U.S. Environmental Protection Agency [EPA] National Institutes of Environmental Health Sciences [NIEHS] National Toxicology Program [NTP] U.S. Food and Drug Administration [FDA] Tox21 Assay Overview: TSHR is the receptor for thyrotropin (thyroid stimulating hormone or TSH), a member of the glycoprotein hormone family. TSH is released by the anterior pituitary gland and is the main regulator of thyroid gland growth and development. Upon binding circulating thyrotropin, a G-protein signal cascade activates adenylyl cyclase and […] cAMP concentration is increased. cAMP is a key second messenger involved extensively in cellular signal transduction pathways associated with the majority of G-protein coupled receptors (GPCRs). The activation of these GPCRs by neurotransmitters, lipids, nucleotides, peptides and hormones results in the activation or the inhibition of plasma membrane-bound adenylate cyclase through heterotrimeric G-proteins. A cell-based TSHR assay can be used to screen chemical compounds that modulate TSHR either in agonist or antagonist mode.
# Tox21 Assay Protocol Summary: TSHR-Hek293 cells were dispensed at 800 cells/4uL/well in 1536-well white plates using a Multidrop dispenser. After the assay plates were incubated at a 37C/5% CO2 incubator for 18 hrs, 23 nL of compounds dissolved in DMSO, positive controls or DMSO only was transferred to the assay plate by a pin tool, followed by 1 ul medium containing Ro20-1724. For the antagonist mode screening, 1 uL of TSH was added on the top of the cell/compound mixtures to achieve a final agonist concentration of 1.5 ng/mL. After 30 min of incubation at room temperature, 2.5 ul/well of cAMP-d2 and 2.5 ul/well of anti-cAMP-cryptate were added respectively into the assay plates using a Flying Reagent Dispenser. The plates were incubated at room temperature for 1 hr. The fluorescence intensity in the plates was measured using an Envision plate reader. Each test compound was measured at 15 concentrations and in triplicates.
# Potency means the concentration at half of the fitted maximal effect.
SMILES,Potency,"activity change, negative = inhibition"
COP(=O)(OC)C(O)C(Cl)(Cl)Cl (stereo not given),inactive,
COCC(=O)N(c1c(C)cccc1C)C(C)C(=O)OC (stereo not given),inactive,
CCCn1cc[n+](C)c1,inactive,
CC(=O)[O][Hg][c]1ccccc1,60.6 µM (active) and 68.6 µM (active),
O=P1(N(CCCl)CCCl)NCCCO1 (stereo not given),inactive,
O=C(O)C(Cl)(Cl)Cl,inactive,
CCCCCCCCn1cc[n+](C)c1,inactive,
O=[N+]([O-])O,inactive,
CCNc1nc(Cl)nc(NCC)n1,inactive,
C[C@]12CCC(=O)C=C1CC[C@@H]1[C@@H]2CC[C@]2(C)C(=O)CC[C@@H]12,inactive,
Cc1cc(Cl)ccc1OCC(=O)O,inactive,
Nc1ccc(-c2ccc(N)c(Cl)c2)cc1Cl,inactive and 57 µM (active),
CCC(=O)C(CC(C)N(C)C)(c1ccccc1)c1ccccc1 (stereo not given),inactive,
CCCCCCCCCCCC(=O)O,inactive,
OCCOc1ccccc1,inactive,
CCOP(=S)(OCC)Oc1ccc2c(C)c(Cl)c(=O)oc2c1,,-5.97% [at 42.5 µM] (inactive)
Cc1cc(Cl)ccc1N,inactive,
O=C(O)c1nc(Cl)ccc1Cl,inactive,

SMILES,Potency,"activity change, negative = inhibition"
CC[n+]1ccccc1,inactive,
CCCC[N+]1(C)CCCCC1,inactive,
CC[N+](CC)(CC)CC,inactive,
C=CCOC(Cn1ccnc1)c1ccc(Cl)cc1Cl (stereo not given),,1.06% [at 42.5 µM] (inactive)
CCCCCCCCCCCCCCCCn1cc[n+](C)c1,inactive,
CCCCCCCCCCCCCC[P+](CCCCCC)(CCCCCC)CCCCCC,68.9 µM (active) and 69.1 µM (active) and inactive,
COc1ccc(N)cc1,inactive,
C[N+](C)(C)Cc1ccccc1,inactive,
Nc1ccccc1,inactive,
CCCC[n+]1ccccc1,inactive,
CC(Cl)(Cl)C(=O)O,inactive,
O=C(O)C(Cl)Cl,inactive,
CCC[N+]1(C)CCCCC1,inactive,
C1CCC(NC2CCCCC2)CC1,inactive,
CN(C)[C@@H]1C(=O)C(C(N)=O)=C(O)[C@@]2(O)C(=O)C3=C(O)c4c(O)cccc4[C@@](C)(O)[C@H]3[C@H](O)[C@@H]12,inactive,
Nc1ccc(Cl)cc1,inactive,
O=C(O)CCl,inactive,

# Source: PubChem BioAssay (Tox21)
